From PubChem
This is a sample that favours compounds with a hit; in the whole collection about 6.5% have one here.
Abs 340nm = absorbance at 340 nm; 65,000 tested, under 10 active; fold change at 10 µM; compound absorbance at 340 nm, fold over control;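 active means at 10 µM dose, initial 340 nm absorbance at least 2 fold that of control wells; inactive means change under 2 fold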;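 further: initial absorbance extrapolated from kinetic A340 decline of NADH oxidation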
NADH enzymes = inhibition of NAD/NADH coupling enzymes, library profiling; coupled PK/LDH NADH assays, four targets; IC50, µM (titrated, usually from 10 µM); 65,000 tested, 0.02% active;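 active means single-dose screening hits from any of four coupled enzyme assays that gave an IC50 when retested across doses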;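 further: the DPM-DC format reads NADH fluorescence rather than 340 nm absorbance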
Autofluor 339 = intrinsic fluorescence of library compounds, ex339/em460 – biochemical, MLSMR library, data from DPM-DC assay, artefact control, profiling panel; compound autofluorescence, ex339/em460 nm, NADH buffer; hits give high values; 1 = no-compound wells, NADH background; fluorescence fold increase at 10 µM; 65,000 tested, 5.5% active; AID 709;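 active means at 10 µM, mean starting fluorescence two-fold or more over control wells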;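 further: signal is the first read of a kinetic run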
MK inhibit = blocks S. pneumoniae mevalonate kinase; purified MK, PK/LDH-coupled NADH absorbance 340 nm; inhibition, % at 10 µM; 65,000 tested, 0.48% active;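 active means ranked among the strongest by inhibition in the single 10 µM screen, a fixed top-ranked set picked for dose follow-up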
DPM-DC inhibit = blocks S. pneumoniae diphosphomevalonate decarboxylase; 65,000 tested, 0.49% active; AID 556; calls only at 10 µM; purified DPM-DC, PK/LDH coupled NADH fluorescence;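 active means the 320 compounds with the highest percent inhibition in the single-dose primary screen, excluding strongly autofluorescent ones, cut at about 32% in these data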;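 further: kinetic rate of NADH fluorescence loss reporting ADP formed by the decarboxylase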
Spn PMK inh = inhibitors of Streptococcus pneumoniae phosphomevalonate kinase. purified PMK, PK/LDH-coupled NADH absorbance 340 nm. AID 539. 65,000 tested, 0.49% active. inhibition, % at 10 µM;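 active means top-ranked compounds by inhibition in the single 10 µM screen, taking a fixed number of the strongest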
Hits are given with their value.

How did O=C(NCc1ccco1)Nc1ccc2nsnc2c1 do in these assays?
Abs 340nm: inactive; NADH enzymes: inactive; Autofluor 339: 2.4; MK inhibit: inactive; Spn PMK inh: inactive

Results for CCn1nc(NC(=O)c2ccco2)c2cc3ccccc3nc21 ?
Abs 340nm: inactive; NADH enzymes: inactive; Autofluor 339: inactive; MK inhibit: inactive; DPM-DC inhibit: inactive; Spn PMK inh: inactive

How did COc1ccc(OCCNC(=O)c2ccccc2OCC(=O)N2CCCCC2)cc1 do in these assays?
Abs 340nm: inactive; NADH enzymes: inactive; Autofluor 339: inactive; MK inhibit: inactive; DPM-DC inhibit: inactive; Spn PMK inh: inactive

How did O=C(CN1C(=O)CSC1=O)NC1CCCCC1 do in these assays?
Abs 340nm: inactive; NADH enzymes: inactive; Autofluor 339: inactive; MK inhibit: inactive; DPM-DC inhibit: inactive; Spn PMK inh: inactive

How did O=C(NCc1ccco1)c1cc2ccccc2o1 do in these assays?
Abs 340nm: inactive; NADH enzymes: inactive; Autofluor 339: inactive; MK inhibit: inactive; DPM-DC inhibit: inactive; Spn PMK inh: inactive

Results for CCOC(=O)c1cc2c(=O)n3cccc(C)c3nc2n(CCOC)c1=NC(=O)c1ccncc1 ?
Abs 340nm: inactive; NADH enzymes: inactive; Autofluor 339: 2; MK inhibit: inactive; DPM-DC inhibit: inactive; Spn PMK inh: inactive

How did O=C(O)c1ccc(NS(=O)(=O)c2cc(C(=O)O)ccc2Br)cc1 do in these assays?
Abs 340nm: inactive; NADH enzymes: inactive; Autofluor 339: inactive; MK inhibit: inactive; DPM-DC inhibit: inactive; Spn PMK inh: inactive

How did COc1cc(-c2nc3ccccn3c2NCC2CCCO2)ccc1O (stereo not drawn) do in these assays?
Abs 340nm: inactive; NADH enzymes: inactive; Autofluor 339: 3.7; MK inhibit: inactive; Spn PMK inh: inactive

Results for O=C(c1ccccc1-c1nc2ccccc2[nH]1)N1CCCCC1 ?
Abs 340nm: inactive; NADH enzymes: inactive; Autofluor 339: inactive; MK inhibit: inactive; DPM-DC inhibit: inactive; Spn PMK inh: inactive

What do the screens show for `CSC(=NCc1cccnc1)NS(=O)(=O)c1cccs1`?
Abs 340nm: inactive; NADH enzymes: inactive; Autofluor 339: inactive; MK inhibit: inactive; DPM-DC inhibit: inactive; Spn PMK inh: inactive

How did Nn1c(CSc2nc3ccccc3o2)nnc1CSc1nc2ccccc2o1 do in these assays?
Abs 340nm: inactive; NADH enzymes: inactive; Autofluor 339: inactive; MK inhibit: inactive; DPM-DC inhibit: inactive; Spn PMK inh: inactive

Results for S=c1[nH]nc(-c2ccccc2)n1C1C=CCCC1 (stereo not drawn) ?
Abs 340nm: inactive; NADH enzymes: inactive; Autofluor 339: inactive; MK inhibit: inactive; DPM-DC inhibit: active; Spn PMK inh: inactive

What do the screens show for `Clc1ccc2oc(-c3ccccc3)nc2c1`?
Abs 340nm: inactive; NADH enzymes: inactive; Autofluor 339: inactive; MK inhibit: inactive; DPM-DC inhibit: inactive; Spn PMK inh: inactive

How did CC(C)(C)n1nnnc1CN(Cc1ccco1)Cc1cc2cc3c(cc2[nH]c1=O)OCO3 do in these assays?
Abs 340nm: inactive; NADH enzymes: inactive; Autofluor 339: 2.45; MK inhibit: inactive; Spn PMK inh: inactive

Results for CCOC(=O)c1ccccc1NC1c2ccccc2C(=O)N1C1CCN(C(=O)OCC)CC1 (stereo not drawn) ?
Abs 340nm: inactive; NADH enzymes: inactive; Autofluor 339: 2.43; MK inhibit: inactive; Spn PMK inh: inactive

What do the screens show for `CN1CC=C2C(C#N)=C(N)C(C#N)(C#N)C(c3cccc(Cl)c3Cl)C2C1` (stereo not drawn)?
Abs 340nm: inactive; NADH enzymes: inactive; Autofluor 339: inactive; MK inhibit: inactive; DPM-DC inhibit: inactive; Spn PMK inh: inactive

What do the screens show for `Brc1c(CSc2nncn2-c2ccccc2)nc2ncccn12`?
Abs 340nm: inactive; NADH enzymes: inactive; Autofluor 339: 4; MK inhibit: inactive; Spn PMK inh: inactive

What do the screens show for `O=C(CSc1cc(Cl)ccc1Cl)NCC1CCCO1` (stereo not drawn)?
Abs 340nm: inactive; NADH enzymes: inactive; Autofluor 339: inactive; MK inhibit: inactive; DPM-DC inhibit: inactive; Spn PMK inh: 25

What do the screens show for `COc1cc(NC(=O)c2ccco2)c(OC)cc1NC(=O)CCC(=O)Nc1cc(C)ccc1C`?
Abs 340nm: inactive; NADH enzymes: inactive; Autofluor 339: 2.7; MK inhibit: inactive; DPM-DC inhibit: active; Spn PMK inh: inactive

Results for C=CCN(C(=O)Cn1c(C(=O)OC)cc2oc(C)cc21)c1ccccc1 ?
Abs 340nm: inactive; NADH enzymes: inactive; Autofluor 339: inactive; MK inhibit: inactive; DPM-DC inhibit: inactive; Spn PMK inh: inactive

How did CCC(=O)Nc1cc2c(cc1C(C)=O)OCCO2 do in these assays?
Abs 340nm: inactive; NADH enzymes: inactive; Autofluor 339: inactive; MK inhibit: inactive; DPM-DC inhibit: inactive; Spn PMK inh: inactive

Results for CCOC(=O)N1CCC(NC(=O)c2ccc(NC(=O)C3CCCO3)cc2)CC1 (stereo not drawn) ?
Abs 340nm: inactive; NADH enzymes: inactive; Autofluor 339: inactive; MK inhibit: inactive; DPM-DC inhibit: inactive; Spn PMK inh: inactive

How did Cc1cc(C)n(-c2nc(NCc3cccnc3)c3c4c(sc3n2)COC(C)(C)C4)n1 do in these assays?
Abs 340nm: inactive; NADH enzymes: inactive; Autofluor 339: 3.7; MK inhibit: inactive; Spn PMK inh: inactive

How did COc1ccc2cc3cc(C(=O)NCC4CCCO4)oc3nc2c1 (stereo not drawn) do in these assays?
Abs 340nm: inactive; NADH enzymes: inactive; Autofluor 339: 3.46; MK inhibit: inactive; Spn PMK inh: inactive

What do the screens show for `CC(C)(C)NC(=O)COC(=O)c1snc(C(=O)NC2CCCCC2)c1N`?
Abs 340nm: inactive; NADH enzymes: inactive; Autofluor 339: 2.1; MK inhibit: inactive; Spn PMK inh: inactive

Results for CCN(CC)c1ccc(NC(=O)CN2CCN(c3ccccc3F)CC2)cc1 ?
Abs 340nm: inactive; NADH enzymes: inactive; Autofluor 339: inactive; MK inhibit: inactive; DPM-DC inhibit: inactive; Spn PMK inh: inactive

What do the screens show for `COc1ccc(-c2nc(N3CCOCC3)nc3n[nH]c(N)c23)cc1`?
Abs 340nm: inactive; NADH enzymes: inactive; Autofluor 339: inactive; MK inhibit: inactive; DPM-DC inhibit: inactive; Spn PMK inh: inactive

What do the screens show for `O=C(O)c1cc(Cl)c2ccccc2c1O`?
Abs 340nm: inactive; NADH enzymes: inactive; Autofluor 339: 3.8; MK inhibit: inactive; Spn PMK inh: inactive

Results for CC(=O)c1c(N)c(C#N)c(C)n1-c1ccc(Br)cc1 ?
Abs 340nm: inactive; NADH enzymes: inactive; Autofluor 339: inactive; MK inhibit: inactive; DPM-DC inhibit: inactive; Spn PMK inh: inactive

How did Cc1cccc(NC(=O)c2sc3nc(-c4ccccc4)cn3c2C)n1 do in these assays?
Abs 340nm: inactive; NADH enzymes: inactive; Autofluor 339: inactive; MK inhibit: inactive; DPM-DC inhibit: inactive; Spn PMK inh: inactive

What do the screens show for `O=C(NCC(c1cccnc1)N1CCN(c2ccccc2)CC1)c1ccco1` (stereo not drawn)?
Abs 340nm: inactive; NADH enzymes: inactive; Autofluor 339: inactive; MK inhibit: inactive; DPM-DC inhibit: inactive; Spn PMK inh: inactive
